{"source": "the supplement of paper PMC8728848", "binders": {"B1": {"name": "rCnSL-proA (Clitocybe nebularis) (protein)", "chain": "AAFFSLVVLLALLPFGIHASALPSTELTPRVNPNLPGPNDVFVGFRGTNNIVGAIYEKDGIKDTPLNNGADAEMGPGSYITDGLFTARIFASGSAGNNPGTTATVCKIYASGVQWRGAPKGYIPVAYFGNGPTAEQRRQTYLRTLGLPGTAIRFGNLNTNPGQGPTAPRQMVVPPGPLRSLLKASCFPAADTRLPQTLHYFEKRVDWNIITAADSQTWGH"}}, "test_in_all_cases": "glycan array binding signal (z-score within array); higher = stronger binding", "conditions_in_all_cases": "glycan notation: IUPAC condensed, linker removed", "key": {"[1]": {"biological_target": "Fuc(a1-2)Gal(b1-3)GalNAc", "how_it_was_run": "(§1)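 The Consortium for Functional Glycomics database supplied 3228 glycan arrays, of which those lacking an available protein sequence were dropped. The binding signal, a within-array Z-score, was averaged across arrays of the same protein sequence and across linkers. Negative scores can be read as non-binding.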"}, "[2]": {"biological_target": "Fuc(a1-2)Gal(b1-3)GlcNAc", "how_it_was_run": "as §1"}, "[3]": {"biological_target": "Fuc(a1-2)Gal(b1-3)[Fuc(a1-4)]GlcNAc(b1-2)Man(a1-3)[Fuc(a1-2)Gal(b1-3)[Fuc(a1-4)]GlcNAc(b1-2)Man(a1-3)]Man(b1-4)GlcNAc(b1-4)GlcNAc", "how_it_was_run": "as §1"}, "[4]": {"biological_target": "Fuc(a1-2)Gal(b1-3)[Fuc(a1-4)]GlcNAc(b1-3)[Fuc(a1-3)[Gal(b1-4)]GlcNAc(b1-6)]Gal(b1-4)Glc", "how_it_was_run": "as §1"}, "[5]": {"biological_target": "Fuc(a1-2)Gal(b1-4)Glc", "how_it_was_run": "as §1"}, "[6]": {"biological_target": "Fuc(a1-2)Gal(b1-4)[Fuc(a1-3)]GlcNAc(b1-3)[Neu5Ac(a2-6)Gal(b1-4)GlcNAc(b1-6)]Gal(b1-4)Glc", "how_it_was_run": "as §1"}, "[7]": {"biological_target": "Fuc(a1-2)Gal6S(b1-4)Glc6S", "how_it_was_run": "as §1"}, "[8]": {"biological_target": "Fuc(a1-2)[Gal(a1-3)]Gal(b1-3)GalNAc(b1-3)Gal(a1-4)Gal(b1-4)Glc", "how_it_was_run": "as §1"}, "[9]": {"biological_target": "Fuc(a1-2)[Gal(a1-4)]Gal(b1-4)GlcNAc", "how_it_was_run": "as §1"}, "[10]": {"biological_target": "Fuc(a1-2)[GalNAc(a1-3)]Gal(b1-3)GlcNAc", "how_it_was_run": "as §1"}, "[11]": {"biological_target": "Fuc(a1-2)[GalNAc(a1-3)]Gal(b1-4)GlcNAc", "how_it_was_run": "as §1"}, "[12]": {"biological_target": "Fuc(a1-2)[GalNAc(a1-3)]Gal(b1-4)GlcNAc(b1-2)Man", "how_it_was_run": "as §1"}, "[13]": {"biological_target": "Fuc(a1-3)[Gal(b1-4)]GlcNAc(b1-6)GalNAc", "how_it_was_run": "as §1"}, "[14]": {"biological_target": "Fuc(a1-3)[Gal(b1-4)]GlcNAc6S", "how_it_was_run": "as §1"}, "[15]": {"biological_target": "Gal(a1-3)Gal(b1-4)GlcNAc(b1-3)GalNAc", "how_it_was_run": "as §1"}, "[16]": {"biological_target": "Gal(a1-3)Gal(b1-4)[Fuc(a1-3)]GlcNAc(b1-2)Man(a1-3)[Gal(a1-3)Gal(b1-4)[Fuc(a1-3)]GlcNAc(b1-2)Man(a1-6)]Man(b1-4)GlcNAc(b1-4)GlcNAc", "how_it_was_run": "as §1"}, "[17]": {"biological_target": "Gal(a1-4)Gal(b1-4)Glc", "how_it_was_run": "as §1"}, "[18]": {"biological_target": "Gal(b1-3)GlcNAc(b1-3)Gal(b1-4)Glc", "how_it_was_run": "as §1"}, "[19]": {"biological_target": "Gal(b1-3)GlcNAc(b1-3)Gal(b1-4)[Fuc(a1-3)]GlcNAc(b1-6)[Gal(b1-3)GlcNAc(b1-3)]Gal(b1-4)Glc", "how_it_was_run": "as §1"}, "[20]": {"biological_target": "Gal(b1-3)[Neu5Ac(a2-6)]GlcNAc(b1-4)Gal(b1-4)Glc", "how_it_was_run": "as §1"}, "[21]": {"biological_target": "Gal(b1-4)GlcNAc(a1-6)Gal(b1-4)GlcNAc", "how_it_was_run": "as §1"}, "[22]": {"biological_target": "Gal(b1-4)GlcNAc(b1-2)[Gal(b1-4)GlcNAc(b1-4)]Man(a1-3)[Gal(b1-4)GlcNAc(b1-2)Man(a1-6)]Man(b1-4)GlcNAc(b1-4)GlcNAc", "how_it_was_run": "as §1"}, "[23]": {"biological_target": "Gal(b1-4)GlcNAc(b1-3)Gal(b1-4)GlcNAc(b1-2)Man(a1-3)[Gal(b1-4)GlcNAc(b1-3)Gal(b1-4)GlcNAc(b1-2)Man(a1-6)]Man(b1-4)GlcNAc(b1-4)GlcNAc", "how_it_was_run": "as §1"}, "[24]": {"biological_target": "Gal(b1-4)GlcNAc(b1-3)Gal(b1-4)GlcNAc(b1-3)Gal(b1-4)GlcNAc(b1-2)Man(a1-3)[Gal(b1-4)GlcNAc(b1-3)Gal(b1-4)GlcNAc(b1-3)Gal(b1-4)GlcNAc(b1-2)Man(a1-6)]Man(b1-4)GlcNAc(b1-4)GlcNAc", "how_it_was_run": "as §1"}, "[25]": {"biological_target": "Gal(b1-4)GlcNAc(b1-3)Gal(b1-4)GlcNAc(b1-3)Gal(b1-4)GlcNAc(b1-2)[Gal(b1-4)GlcNAc(b1-3)Gal(b1-4)GlcNAc(b1-3)Gal(b1-4)GlcNAc(b1-6)]Man(a1-6)[Gal(b1-4)GlcNAc(b1-3)Gal(b1-4)GlcNAc(b1-3)Gal(b1-4)GlcNAc(b1-2)Man(a1-3)]Man(b1-4)GlcNAc(b1-4)[Fuc(a1-6)]GlcNAc", "how_it_was_run": "as §1"}, "[26]": {"biological_target": "Gal(b1-4)GlcNAc(b1-3)Gal(b1-4)GlcNAc(b1-3)Gal(b1-4)GlcNAc(b1-3)Gal(b1-4)GlcNAc(b1-2)[Gal(b1-4)GlcNAc(b1-3)Gal(b1-4)GlcNAc(b1-3)Gal(b1-4)GlcNAc(b1-3)Gal(b1-4)GlcNAc(b1-6)]Man(a1-6)[Gal(b1-4)GlcNAc(b1-3)Gal(b1-4)GlcNAc(b1-3)Gal(b1-4)GlcNAc(b1-3)Gal(b1-4)GlcNAc(b1-2)Man(a1-3)]Man(b1-4)GlcNAc(b1-4)[Fuc(a1-6)]GlcNAc", "how_it_was_run": "as §1"}, "[27]": {"biological_target": "Gal(b1-4)GlcNAc(b1-3)Gal(b1-4)GlcNAc(b1-3)Gal(b1-4)GlcNAc(b1-3)Gal(b1-4)GlcNAc(b1-3)Gal(b1-4)GlcNAc(b1-2)[Gal(b1-4)GlcNAc(b1-3)Gal(b1-4)GlcNAc(b1-3)Gal(b1-4)GlcNAc(b1-3)Gal(b1-4)GlcNAc(b1-3)Gal(b1-4)GlcNAc(b1-6)]Man(a1-6)[Gal(b1-4)GlcNAc(b1-3)Gal(b1-4)GlcNAc(b1-3)Gal(b1-4)GlcNAc(b1-3)Gal(b1-4)GlcNAc(b1-3)Gal(b1-4)GlcNAc(b1-2)Man(a1-3)]Man(b1-4)GlcNAc(b1-4)[Fuc(a1-6)]GlcNAc", "how_it_was_run": "as §1"}}, "note": "The full list was thinned out, with the strongest signals kept by preference.", "data": [{"binder": "B1", "values": [{"measurement": "glycan array binding signal (z-score)", "setting": "[1]", "value": -0.318}, {"measurement": "glycan array binding signal (z-score)", "setting": "[2]", "value": -0.622}, {"measurement": "glycan array binding signal (z-score)", "setting": "[3]", "value": 6}, {"measurement": "glycan array binding signal (z-score)", "setting": "[4]", "value": -0.573}, {"measurement": "glycan array binding signal (z-score)", "setting": "[5]", "value": -0.272}, {"measurement": "glycan array binding signal (z-score)", "setting": "[6]", "value": -0.085}, {"measurement": "glycan array binding signal (z-score)", "setting": "[7]", "value": -0.281}, {"measurement": "glycan array binding signal (z-score)", "setting": "[8]", "value": -0.278}, {"measurement": "glycan array binding signal (z-score)", "setting": "[9]", "value": 0.128}, {"measurement": "glycan array binding signal (z-score)", "setting": "[10]", "value": 0.497}, {"measurement": "glycan array binding signal (z-score)", "setting": "[11]", "value": -0.387}, {"measurement": "glycan array binding signal (z-score)", "setting": "[12]", "value": -0.723}, {"measurement": "glycan array binding signal (z-score)", "setting": "[13]", "value": 0.153}, {"measurement": "glycan array binding signal (z-score)", "setting": "[14]", "value": 0.115}, {"measurement": "glycan array binding signal (z-score)", "setting": "[15]", "value": -0.161}, {"measurement": "glycan array binding signal (z-score)", "setting": "[16]", "value": 3.75}, {"measurement": "glycan array binding signal (z-score)", "setting": "[17]", "value": -0.307}, {"measurement": "glycan array binding signal (z-score)", "setting": "[18]", "value": -0.329}, {"measurement": "glycan array binding signal (z-score)", "setting": "[19]", "value": 0.293}, {"measurement": "glycan array binding signal (z-score)", "setting": "[20]", "value": -0.459}, {"measurement": "glycan array binding signal (z-score)", "setting": "[21]", "value": 3.94}, {"measurement": "glycan array binding signal (z-score)", "setting": "[22]", "value": 0.465}, {"measurement": "glycan array binding signal (z-score)", "setting": "[23]", "value": 5.99}, {"measurement": "glycan array binding signal (z-score)", "setting": "[24]", "value": 4.45}, {"measurement": "glycan array binding signal (z-score)", "setting": "[25]", "value": 4.11}, {"measurement": "glycan array binding signal (z-score)", "setting": "[26]", "value": 4.64}, {"measurement": "glycan array binding signal (z-score)", "setting": "[27]", "value": 3.94}]}]}
